Laboratory results from PubChem BioAssay (NCATS).
Where “and” joins values, the source holds several entries; their conditions need not be identical. Identical values can stand only once. Records with an inconclusive call do not appear. The source holds several records for some structures; these can differ, active in one and inactive in another. Calls of active or inactive are those of the source. Calls come from the whole dose curve; as a rule, active = well fitted inhibition curve with a large enough effect; inconclusive = small, poorly fitted or top-dose-only effect; inactive = flat fitted curve, though single readings scatter.

These molecules were tested on CRL-7250 (assay: Cytotoxic Profiling of Annotated Libraries Using Quantitative High-Throughput Screening (AID 1296008; note: nearly all actives have a fitted effect of over 60% in size)). Conditions: Five cell lines viability, CellTiter-Glo ATP luminescence, 48-72 h; max response: stronger effect = lower value.
Procedure, shortened: (§1)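 Compounds were pin-transferred onto cells and incubated 48 or 72 hr at 37 degree Celsius, 95% humidity. CellTiter-Glo was added, plates sat 10 min at room temperature, then ATP-coupled luminescence was imaged as the viability read-out.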
% is set by controls: 0 for no effect and ±100 for the full control effect; potency is the fitted concentration of half-maximal effect.

SMILES	max response	outcome	Potency
CO[C@H]1C[C@@H]2CC[C@@H](C)[C@@](O)(O2)C(=O)C(=O)N2CCCC[C@@H]2C(=O)O[C@H]([C@@H](C)C[C@@H]2CC[C@H](O)[C@H](OC)C2)CC(=O)[C@H](C)C=C(C)[C@@H](O)[C@@H](OC)C(=O)[C@H](C)C[C@H](C)C=CC=CC=C1C	-19.3% (inactive)	–	–
O=C(O)CCC1CCC(c2cc(F)ccc2F)(S(=O)(=O)c2ccc(Cl)cc2)CC1 (configuration not stated)	–	inactive	–
CCOC(CN1C(=O)[C@](CC(=O)Nc2ccc(C)cc2)(NC(=O)Nc2ccc(C)cc2)c2ccccc21)OCC	2.73% (inactive)	–	–
COc1cc(N2CCC(N3CCN(C)CC3)CC2)ccc1Nc1ncc(Cl)c(Nc2ccccc2S(=O)(=O)C(C)C)n1	–	–	1.46 µM (active)
CC1CCC(C(=O)N(c2cc(C#CC(C)(C)C)sc2C(=O)O)C2CCC(O)CC2)CC1 (configuration not stated)	-4.19% (inactive) and 3.8% (inactive)	–	–
CCOC1OC(=O)C[C@H]1NC(=O)[C@@H]1CCCN1C(=O)[C@@H](NC(=O)c1ccc(N)c(Cl)c1)C(C)(C)C (some centres not stated)	–	inactive	–
c1cc(-c2sc(-c3ccncc3)c(-c3ccncc3)c2-c2ccncc2)ccn1	-2.98% (inactive)	–	–
CCCCCCCCCCCC1=C(O)C(=O)C=C(O)C1=O	–	inactive	–
COc1cc2nc(-c3ccc(N4CCN(C)CC4)cc3)nc(NCCN3CCOCC3)c2cc1OC	–	–	1.66 µM (active)
COC1CCC(N(C(=O)C2CCC(C)CC2)c2cc(C3=CCCCC3)sc2C(=O)O)CC1 (configuration not stated)	-4.75% (inactive)	–	–
CN1CCN(CCOc2cc(OC3CCOCC3)c3c(Nc4c(Cl)ccc5c4OCO5)ncnc3c2)CC1	–	–	10.3 µM (active)
COC(=O)C1=CO[C@@H](O)[C@@H]2C(CO)=CC[C@@H]12	0.508% (inactive)	–	–
N#Cc1ccc(NC(=O)Nc2ccccc2Br)c2n[nH]nc12	-24.9% (inactive)	–	–
COc1ccc(-c2cc(=O)c3c(O)cc(O)cc3o2)cc1O	–	inactive	–
OC[C@@H](O)[C@H](O)[C@H](O)[C@@H](O)CO	3.59% (inactive) and -3.14% (inactive)	–	–
CC1(C)Cc2c(sc(NC(=S)NC(=O)c3ccccc3)c2C(=O)O)CO1	–	inactive	–
CC(=O)O[C@]1(C(C)=O)CC[C@@H]2[C@@H]3C[C@H](C)C4=CC(=O)CC[C@]4(C)[C@H]3CC[C@@]21C	2.81% (inactive)	–	–
CC(C)(C)c1ccc(C(O)CCCN2CCC(C(O)(c3ccccc3)c3ccccc3)CC2)cc1 (configuration not stated)	–	inactive	–

SMILES	max response	outcome	Potency
O=C1c2ccccc2-[n+]2ccc3c([nH]c4ccccc43)c21	–	–	4.69 µM (active)
NC1=N[C@@]2(c3cc(NC(=O)c4ccc(F)cn4)ccc3F)COC[C@@H]2CS1	–	inactive	–
CC1(C)CCC[C@@]2(C)[C@@H]1CC[C@@]1(C)OC(=O)C[C@H]21	1.92% (inactive)	–	–
CC(C)(C)COc1ccc(-n2cc(C(=O)O)cn2)cc1C#N	–	inactive	–
C[C@]12CCC3c4ccc(O)cc4CCC3C1CCC2=O (some centres not stated)	-16.8% (inactive)	–	–
O=c1cc(-c2cccc3c2Sc2ccccc2S3)oc(N2CCOCC2)c1	–	inactive	–
CO[C@@H](C(=O)N1Cc2[nH]nc(NC(=O)c3ccc(N4CCN(C)CC4)cc3)c2C1)c1ccccc1	–	–	5.26 µM (active)
CC(C(=O)O)c1ccc(-c2ccccc2)c(F)c1 (configuration not stated)	2.91% (inactive)	–	–
Clc1ccc(-c2nc3sccn3c2C=NOCc2ccc(Cl)c(Cl)c2)cc1	-8.97% (inactive)	–	–
Cc1c[nH]c(C=C2C(=O)Nc3ccccc32)c1CCC(=O)O	–	–	6.62 µM (active)
Cn1c(N2CCCCS2(=O)=O)nc(C(=O)NCc2ccc(F)cc2)c(O)c1=O	-1.04% (inactive) and -2.16% (inactive)	–	–
Cc1nc(N)sc1-c1ccnc(Nc2ccc(N3CCOCC3)cc2)n1	–	–	9.35 µM (active) and 5.17 µM (active)
O=C(CCCCCCC(=O)Nc1ccccc1)NO	–	–	8.41 µM (active) and 10.3 µM (active) and 11.8 µM (active)
OC[C@H]1O[C@@H](Oc2cc(O)cc(C=Cc3ccc(O)cc3)c2)[C@H](O)[C@@H](O)[C@H]1O	–	inactive	–
CC(C)C(C)C=CC(C)C1CCC2C3=CC=C4CC(O)CCC4(C)C3CCC21C (configuration not stated)	-1.32% (inactive)	–	–
CC=CC(=O)N(CC)c1ccccc1C	-6.43% (inactive)	–	–
COc1cccc(-c2cc(=O)c3ccccc3o2)c1N	-6.48% (inactive)	–	–
CC(C)NCC(O)COc1cccc2[nH]ccc12 (configuration not stated)	-21.3% (inactive) and 3.12% (inactive)	–	–

Each molecule was assayed on HEK293 in the same assay as above. Conditions: Five cell lines viability, CellTiter-Glo ATP luminescence, 48-72 h; max response: stronger effect = lower value.
Procedure, shortened: as §1

SMILES	max response	Potency	outcome
CO[C@H]1C[C@@H]2CC[C@@H](C)[C@@](O)(O2)C(=O)C(=O)N2CCCC[C@@H]2C(=O)O[C@H]([C@@H](C)C[C@@H]2CC[C@H](O)[C@H](OC)C2)CC(=O)[C@H](C)C=C(C)[C@@H](O)[C@@H](OC)C(=O)[C@H](C)C[C@H](C)C=CC=CC=C1C	-97.2% (inactive)	–	–
O=C(O)CCC1CCC(c2cc(F)ccc2F)(S(=O)(=O)c2ccc(Cl)cc2)CC1 (configuration not stated)	-15.1% (inactive)	–	–
CCOC(CN1C(=O)[C@](CC(=O)Nc2ccc(C)cc2)(NC(=O)Nc2ccc(C)cc2)c2ccccc21)OCC	-3.95% (inactive)	–	–
COc1cc(N2CCC(N3CCN(C)CC3)CC2)ccc1Nc1ncc(Cl)c(Nc2ccccc2S(=O)(=O)C(C)C)n1	–	1.16 µM (active)	–
CC1CCC(C(=O)N(c2cc(C#CC(C)(C)C)sc2C(=O)O)C2CCC(O)CC2)CC1 (configuration not stated)	-1.31% (inactive)	–	–
CCOC1OC(=O)C[C@H]1NC(=O)[C@@H]1CCCN1C(=O)[C@@H](NC(=O)c1ccc(N)c(Cl)c1)C(C)(C)C (some centres not stated)	-6.79% (inactive)	–	–
c1cc(-c2sc(-c3ccncc3)c(-c3ccncc3)c2-c2ccncc2)ccn1	-5.01% (inactive)	–	–
CCCCCCCCCCCC1=C(O)C(=O)C=C(O)C1=O	–	–	inactive
COc1cc2nc(-c3ccc(N4CCN(C)CC4)cc3)nc(NCCN3CCOCC3)c2cc1OC	–	5.8 µM (active)	–
COC1CCC(N(C(=O)C2CCC(C)CC2)c2cc(C3=CCCCC3)sc2C(=O)O)CC1 (configuration not stated)	-22.6% (inactive)	–	–
CN1CCN(CCOc2cc(OC3CCOCC3)c3c(Nc4c(Cl)ccc5c4OCO5)ncnc3c2)CC1	–	26.4 µM (active) and 16.4 µM (active)	–
COC(=O)C1=CO[C@@H](O)[C@@H]2C(CO)=CC[C@@H]12	4.92% (inactive)	–	–
N#Cc1ccc(NC(=O)Nc2ccccc2Br)c2n[nH]nc12	-11% (inactive)	–	–
COc1ccc(-c2cc(=O)c3c(O)cc(O)cc3o2)cc1O	-3.68% (inactive)	–	–
OC[C@@H](O)[C@H](O)[C@H](O)[C@@H](O)CO	–	–	inactive
CC1(C)Cc2c(sc(NC(=S)NC(=O)c3ccccc3)c2C(=O)O)CO1	–	–	inactive
CC(=O)O[C@]1(C(C)=O)CC[C@@H]2[C@@H]3C[C@H](C)C4=CC(=O)CC[C@]4(C)[C@H]3CC[C@@]21C	–	–	inactive
CC(C)(C)c1ccc(C(O)CCCN2CCC(C(O)(c3ccccc3)c3ccccc3)CC2)cc1 (configuration not stated)	-7.01% (inactive)	–	–

SMILES	max response	Potency	outcome
O=C1c2ccccc2-[n+]2ccc3c([nH]c4ccccc43)c21	–	2.64 µM (active)	–
NC1=N[C@@]2(c3cc(NC(=O)c4ccc(F)cn4)ccc3F)COC[C@@H]2CS1	-6.98% (inactive)	–	–
CC1(C)CCC[C@@]2(C)[C@@H]1CC[C@@]1(C)OC(=O)C[C@H]21	-1.67% (inactive)	–	–
CC(C)(C)COc1ccc(-n2cc(C(=O)O)cn2)cc1C#N	3.28% (inactive)	–	–
C[C@]12CCC3c4ccc(O)cc4CCC3C1CCC2=O (some centres not stated)	-11.3% (inactive)	–	–
O=c1cc(-c2cccc3c2Sc2ccccc2S3)oc(N2CCOCC2)c1	–	–	inactive
CO[C@@H](C(=O)N1Cc2[nH]nc(NC(=O)c3ccc(N4CCN(C)CC4)cc3)c2C1)c1ccccc1	–	4.18 µM (active)	–
CC(C(=O)O)c1ccc(-c2ccccc2)c(F)c1 (configuration not stated)	1.61% (inactive)	–	–
Clc1ccc(-c2nc3sccn3c2C=NOCc2ccc(Cl)c(Cl)c2)cc1	-1.21% (inactive)	–	–
Cc1c[nH]c(C=C2C(=O)Nc3ccccc32)c1CCC(=O)O	–	3.32 µM (active)	–
Cn1c(N2CCCCS2(=O)=O)nc(C(=O)NCc2ccc(F)cc2)c(O)c1=O	-2.82% (inactive) and 1.1% (inactive)	–	–
Cc1nc(N)sc1-c1ccnc(Nc2ccc(N3CCOCC3)cc2)n1	–	10.5 µM (active) and 7.31 µM (active)	–
O=C(CCCCCCC(=O)Nc1ccccc1)NO	–	5.96 µM (active) and 8.33 µM (active)	–
OC[C@H]1O[C@@H](Oc2cc(O)cc(C=Cc3ccc(O)cc3)c2)[C@H](O)[C@@H](O)[C@H]1O	-2.18% (inactive)	–	–
CC(C)C(C)C=CC(C)C1CCC2C3=CC=C4CC(O)CCC4(C)C3CCC21C (configuration not stated)	4.56% (inactive)	–	–
CC=CC(=O)N(CC)c1ccccc1C	–	–	inactive
COc1cccc(-c2cc(=O)c3ccccc3o2)c1N	-10.3% (inactive)	–	–
CC(C)NCC(O)COc1cccc2[nH]ccc12 (configuration not stated)	-23% (inactive)	–	–
